SMILES strings stand for the structures. Hit rate of the full screen: of about 340,000 compounds, about 8,500 (2.5%) were called active.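 The calls were made as follows: active = melting temperature shift of at least 10% of the positive control shift, at one fixed dose; inactive = the rest.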 For the sample, actives were picked, then their nearest neighbours and some compounds at random.

For the assay, the system named is Glutamate receptor ionotropic, NMDA 3A (GRIN3A) ligand-binding domain. As to the kind of experiment: NR3A LBD thermal stabilization by compounds – biophysical, differential scanning fluorimetry, uHTS, primary screen (AID 1259313). The settings on record: at 25 µM, active compounds read high, 0% = protein alone, 100% = glycine-bound protein. Background: In DSF a fluorescence change marks the thermal transition of the protein.
Regarding `O=C(Cc1c[nH]c2ccccc12)N/N=C/c1cccc(F)c1`, the Tm shift relative to glycine control was -4.78% (inactive).

Consider `COC(=O)c1ccccc1SC1CC(=O)N(c2cccc(C)c2)C1=O` (stereo unspecified), for which the Tm shift relative to glycine control was -2.37% (inactive).

With `O=C(CN1CCOCC1)N/N=C/c1ccc(-c2ccc(Br)cc2)o1`, the Tm shift relative to glycine control is -2.4% (inactive).

On to `CCN1CC(CN(C)Cc2nc(-c3ccc(Cl)cc3)no2)CC1=O` (stereo unspecified), for which the Tm shift relative to glycine control is -0.89% (inactive).

In the case of `COc1ccc(OC)c(-c2csc(NC(=O)COC(=O)C3CC3)n2)c1`, the Tm shift relative to glycine control is -1.41% (inactive).

Regarding `NC(=O)c1ccsc1NC(=O)COC(=O)COc1ccc(C=O)cc1`, the Tm shift relative to glycine control was -1% (inactive).

Turning to `Cc1cccc(Cn2c(N3CCN(c4ccccc4)CC3)nc3c2c(=O)n(C)c(=O)n3C)c1`, the Tm shift relative to glycine control is -1.11% (inactive).

For the compound `CNc1nc(Nc2ccc(C)c(Cl)c2)nc(N)c1[N+](=O)[O-]`, the Tm shift relative to glycine control is 25.8% (active).

Turning to `O=C(CCC(=O)N1CCN(S(=O)(=O)c2ccc(Cl)cc2)CC1)NCc1cccc(C(F)(F)F)c1`, the Tm shift relative to glycine control is -1.09% (inactive).

For `Cc1ccc(C(=O)OCC(=O)Nc2ccc(Cl)cn2)cc1S(=O)(=O)N1CCOCC1`, the Tm shift relative to glycine control was 3.32% (inactive).

For the compound `CN(C)c1ccc(NC(=S)N(CCc2ccccc2)C2CC(=O)N(c3c(Cl)cccc3Cl)C2=O)cc1` (stereo unspecified), the Tm shift relative to glycine control was -2.73% (inactive).

For `CN(C)/C=C(/C(=O)c1ccccc1)S(=O)(=O)c1ccc(Cl)cc1`, the Tm shift relative to glycine control is -1.01% (inactive).

Consider `CCN(c1ccccc1)S(=O)(=O)c1ccc(OCC(=O)N2CCCC2)cc1`, for which the Tm shift relative to glycine control is -0.92% (inactive).

As to `Cc1occc1C(=O)Nc1cccc(S(=O)(=O)N2CCOCC2)c1`, the Tm shift relative to glycine control was 0.26% (inactive).

With `COc1ccccc1NC(=O)Nc1nc(CC(=O)Nc2ccccc2F)cs1`, the Tm shift relative to glycine control is 27.7% (active).

As to `Cc1ccc(Oc2nc3ccccc3n3c(C)nnc23)cc1`, the Tm shift relative to glycine control is 12.7% (active).

On to `COCCCN1C(=O)c2ccc(C(=O)OCC(=O)NCc3ccccc3OC)cc2C1=O`, for which the Tm shift relative to glycine control is -0.26% (inactive).

Regarding `Cc1ccc(-n2ncc3c(N4CCN(c5ccc(F)cc5)CC4)ncnc32)c(C)c1`, the Tm shift relative to glycine control is 10.6% (active).

`O=C(NN=Cc1ccccc1)c1ccccc1`: the Tm shift relative to glycine control was 3.44% (inactive).

For the compound `CSCCC(NC(=O)c1ccccc1)C(=O)N1CCCCCCC1` (stereo unspecified), the Tm shift relative to glycine control was 0.17% (inactive).

Consider `Cc1cccc(NC(=O)C(C)SCc2ccccc2)c1` (stereo unspecified), for which the Tm shift relative to glycine control is 1.98% (inactive).

Consider `Cc1noc(C)c1CSCC(=O)Nc1nc2ccc(Oc3ccccc3)cc2s1`, for which the Tm shift relative to glycine control was 0.97% (inactive).

`C[C@@H]1NC(=O)c2cc([N+](=O)[O-])cc(F)c2NCCC[C@@H](C(N)=O)NC(=O)[C@H](CC(N)=O)NC1=O`: the Tm shift relative to glycine control was 1.79% (inactive).

For `Cc1cc(C)n2nc(C(=O)OC(C)C(=O)c3cc(C)c(C)cc3C)nc2n1` (stereo unspecified), the Tm shift relative to glycine control was 1.24% (inactive).

Turning to `O=S(=O)(Nc1ccccc1Cl)c1cccc2nsnc12`, the Tm shift relative to glycine control is -0.29% (inactive).

As for `CCOC(=O)c1oc2c(CN3CCN(C)CC3)c(O)ccc2c(=O)c1-c1ccc(Br)cc1`, the Tm shift relative to glycine control is -3.94% (inactive).

Consider `CC(C(=O)NC1CCS(=O)(=O)C1)N1C(=O)/C(=C/c2ccc(Cl)cc2)SC1=S` (stereo unspecified), for which the Tm shift relative to glycine control was -5.79% (inactive).

As to `Cc1c(CC(=O)NCCCCCC(=O)O)c(=O)oc2cc3occ(-c4ccccc4)c3cc12`, the Tm shift relative to glycine control is -0.98% (inactive).

As to `Cc1cc([N+](=O)[O-])ccc1NC1CCCC1`, the Tm shift relative to glycine control was 12.8% (active).

Regarding `CCn1c(SCC(=O)NC2CC2)nnc1-c1ccccc1OC`, the Tm shift relative to glycine control is -19.3% (inactive).

For `CCOCCCNC(=O)C(NC(=O)CNC(=O)c1ccccc1)c1ccc(C)cc1` (stereo unspecified), the Tm shift relative to glycine control was -0.17% (inactive).

In the case of `O=C(Nc1nnc(SCc2c(Cl)cccc2Cl)s1)C1CCCO1` (stereo unspecified), the Tm shift relative to glycine control is 1.89% (inactive).

For the compound `CC12CCC(C(=O)N(c3cccc(Cl)c3)C1=O)C2(C)C` (stereo unspecified), the Tm shift relative to glycine control is 18.6% (active).

On to `CCN(C(=O)COC(=O)CCOc1cccc(C)c1)c1c(N)n(Cc2ccccc2)c(=O)[nH]c1=O`, for which the Tm shift relative to glycine control is 0.18% (inactive).

On to `O=C(COc1ccc([N+](=O)[O-])cc1Cl)Nn1cnnc1`, for which the Tm shift relative to glycine control is 1.68% (inactive).

With `CN(NC(=O)c1ccccc1F)c1nc(C(F)(F)F)nc2ccccc12`, the Tm shift relative to glycine control is 0.16% (inactive).

Turning to `COc1cc(OC)cc(C(=O)Nc2ccc(-c3nc4ccccc4o3)c(O)c2)c1`, the Tm shift relative to glycine control is 35.4% (active).

Take `CCC(=O)N1CCN=C1SCc1ccc(F)cc1`: the Tm shift relative to glycine control was 1.29% (inactive).

For `Cc1ccc(OC(=O)CCC(=O)Nc2ccc(Br)cc2)cc1`, the Tm shift relative to glycine control was 0.17% (inactive).

Regarding `CN1CCN(c2nc(Nc3ccc(O)cc3)nc3ccccc23)CC1`, the Tm shift relative to glycine control is -0.23% (inactive).

For `Cc1cc([N+](=O)[O-])ccc1NS(=O)(=O)c1ccccc1`, the Tm shift relative to glycine control was -13.4% (inactive).

For the compound `COc1cc(NC(=O)c2ccc3c(c2)OCO3)ccc1NC(=O)c1cccs1`, the Tm shift relative to glycine control is 26.8% (active).

For the compound `S=C(NCC1COc2ccccc2O1)Nc1ccc(Br)cc1` (stereo unspecified), the Tm shift relative to glycine control is 14.7% (active).

For `O=C(/C=C/c1ccc([N+](=O)[O-])o1)NNC(=O)c1ccc(F)cc1`, the Tm shift relative to glycine control is -1.3% (inactive).

For `COc1ccc(Nc2ccc3ccccc3c2)cc1`, the Tm shift relative to glycine control was 1.95% (inactive).

In the case of `CC(NC(=O)c1ccccc1SCC(=O)N1CCCC1)c1ccccc1` (stereo unspecified), the Tm shift relative to glycine control is 1.13% (inactive).
